Out of some 2,100 compounds screened, about 320 (15%) were called active. Another 52% or so got no clear call; they are omitted. The list shows a part of the results. Values without a mark were called inactive. Calls come from the whole dose curve; as a rule, active = well fitted cell-killing curve with a large enough effect; inconclusive = small, poorly fitted or top-dose-only effect, or effect the other way; inactive = flat fitted curve, though single readings scatter.
Assay: Viability Counterscreen for CMV-Luciferase Assay of Inhibitors of ATXN expression; note: nearly all actives have a fitted effect of over 55% in size
Settings: HEK-293 CMV-luciferase cells viability, protease fluorescence, 24 h; activity change, negative = cytotoxicity: at the top concentration
Procedure, shortened: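 Dosing on CMV-luciferase HEK-293 cells for 24 hr, 37 °C. Luminescence read with SteadyGlo; cytotoxicity measured first as Gly-Phe-AFC protease fluorescence, 25 uM final substrate, 30 min.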
% is set by controls: 0 for no effect and ±100 for the full control effect; potency is the fitted concentration of half-maximal effect.

SMILES | activity change, negative = cytotoxicity | Potency
NS(=O)(=O)c1ccc(N2N=C(c3ccccc3)CC2c2cccc(Cl)c2)cc1 (stereo not given) | 30% [at 57.5 µM] | –
Cc1ccc(S(=O)(=O)N2CCc3ccccc3CC2)cc1 | -8.1% | –
COc1ccc(-c2csc(NC(=O)C3CCN(c4ncnc5sc(C)c(C)c45)CC3)n2)cc1OC | – | 8.91 µM (active)
C=CCOC(=O)C1=C[C@@H](c2ccc3c(c2)OCO3)C[C@@H](OCCCCO)O1 | -10.7% [at 57.5 µM] | –
O=C(Nc1ccc(N2CCOCC2)c(Cl)c1)c1c(F)c(F)c(F)c(F)c1F | 5.69% | –
O=C(Nc1ccc(Oc2ccc(NC(=O)Nc3ccc([N+](=O)[O-])cc3)cc2)cc1)Nc1ccc([N+](=O)[O-])cc1 | – | 10 µM (active)
CCCc1nc(C)cc(N2CCN(c3ccccc3)CC2)n1 | -29.5% [at 57.5 µM] | –
CN(C)CCNc1ccc2ncn3c4ccc(O)cc4c(=O)c1c23 | 7.3% | –
CN(C)CCCN(C(=O)c1ccc(S(=O)(=O)N2CCCCCC2)cc1)c1nc2ccc(Br)cc2s1 | -15.8% | –
Nc1nc(NCCCN2CCOCC2)nc(Nc2cccc(Cl)c2)c1[N+](=O)[O-] | -19.8% | –
Clc1ccc(SCc2cc(N3CCOCC3)nc(-c3ccccn3)n2)cc1 | – | 17.8 µM (active)
c1nc(CCO[C@H]2CCCCO2)cc2cc3c(cc12)OCO3 | -23.6% | –
CCOC(=O)c1c(NC(=O)C(Sc2ccccc2)c2ccccc2)sc(C(=O)N(C)C)c1C (stereo not given) | -14.8% [at 57.5 µM] | –
Cc1cc(C)nc(/N=C(\N)Nc2ccc(C(C)C)cc2)n1 | -6.78% | –
O=C(Cc1ccccc1)N/N=C/c1cc(Br)cc(Br)c1O | -0.659% | –
Cc1ccc(S(=O)(=O)/N=C(\Sc2ccccc2)c2ccccc2)cc1 | – | 15.8 µM (active)
Cc1ccc(CN2CC(C(=O)Nc3ncc(C)s3)CC2=O)cc1 (stereo not given) | -23.1% | –
CC(C)C(CCNCc1ccccn1)c1ccc(Cl)cc1 (stereo not given) | 5.83% [at 57.5 µM] | –
COc1cc(Br)cc(/C=N/NC(=O)Cc2ccccc2)c1O | 19.4% | –
CC(C)=CCc1ccc(O)c(=O)cc1C(C)C | -27.9% | –

SMILES | activity change, negative = cytotoxicity | Potency
COc1ccc(CC2C(=O)NC(C)C(=O)N(C)C3Cc4ccc(cc4)Oc4cc(ccc4O)CC(C(=O)NC(C)C(=O)NC(C)C(=O)N2C)N(C)C3=O)cc1 (stereo not given) | – | 0.316 µM (active)
CCOc1ccccc1C(=O)Nc1ccc2nc(N3CCN(c4ncccn4)CC3)cc(C)c2c1 | 27.6% [at 57.5 µM] | –
Cc1ccc2c(CC(=O)NNC(=O)c3ccccc3O)coc2c1 | -9.69% | –
COc1ccc(S(=O)(=O)N(C)C)cc1NC(=O)C1CCN(c2ncnc3sc(C)c(C)c23)CC1 | -27.6% [at 57.5 µM] | –
CN(C)CCNc1ncnc2c1sc1nc(N3CCOCC3)c3c(c12)CC(C)(C)SC3 | – | 17.8 µM (active)
CC(=O)N1CCN(c2ccc(Oc3ccc([N+](=O)[O-])c(C(F)(F)F)c3)cc2)CC1 | -28.6% [at 57.5 µM] | –
Cc1ccc(Cc2cnc(NC(=O)/C(C#N)=C/c3ccc(-c4cccc([N+](=O)[O-])c4)o3)s2)cc1 | – | 20 µM (active)
CC(C)Cn1c(/C=N/Nc2nc3ccccc3[nH]2)nc2ccccc21 | 15% [at 57.5 µM] | –
CN(c1ccccc1)S(=O)(=O)c1ccc(C(=O)Nc2nnc(-c3ccc(F)cc3)o2)cc1 | – | 14.1 µM (active)
CCCCC1C(=O)CC[C@H]2[C@@H]1CC(=O)[C@@H]2C/C=C\CCCC(=O)O (stereo not given in full) | -4.83% | –
O=C(CSc1nnc(-c2ccc(Br)cc2)o1)Nc1cccc(C(=O)O)c1 | 24.3% [at 57.5 µM] | –
O=S(=O)(Nc1cccc2cccnc12)c1ccccc1 | -17.9% | –
COc1cc(/C=N/Nc2ccc(Cl)c(C(=O)O)c2)ccc1OC(=O)c1ccco1 | 1.18% | –
COc1ccc2nc(C)cc(SCC(=O)N/N=C/c3ccc(O)cc3O)c2c1 | – | 7.94 µM (active)
O=[N+]([O-])c1cc(CN2CCN(c3ccccc3)CC2)c(O)c2ncccc12 | – | 11.2 µM (active)
N=c1ccn(CC(=O)c2ccc(-c3ccccc3)cc2)cc1 | -17.4% | –
Nn1cnnc1N/N=C/c1cc(Br)cc(Br)c1O | 9.75% | –
NS(=O)(=O)c1ccc(CCNc2nn3c(-c4cccc(OC(F)(F)F)c4)cnc3s2)cc1 | -22.9% | –
CCN1CCN(CCNC(=O)c2ccc(/C=C3/Sc4ccccc4N(Cc4cccc(C)c4)C3=O)cc2)CC1 | -10.5% [at 57.5 µM] | –
CCOC(=O)C(CC)(CC)C(=O)/C=C/c1ccc(OC)cc1 | 2.96% [at 57.5 µM] | –

SMILES | activity change, negative = cytotoxicity | Potency
O=C(NNC(=O)C(c1ccccc1)c1ccccc1)c1ccccn1 | – | 10 µM (active)
CC(C)CC(NC(=O)c1ccc(Cl)cc1)C(=O)OCC(=O)c1ccc2c(c1)NC(=O)CO2 (stereo not given) | – | 14.1 µM (active)
CCn1c(C)cc(C(=O)CN2C(=O)c3ccccc3S2(=O)=O)c1C | -1.67% | –
C=CCc1cccc(/C=N/NC(=O)CCCNc2ccc(C)cc2)c1O | – | 20 µM (active)
COc1ccc(NC(C)C(=O)N/N=C/c2c(O)ccc3ccccc23)cc1 (stereo not given) | – | 8.91 µM (active)
Cn1c(/C=C/c2cccc([N+](=O)[O-])c2)c([N+](=O)[O-])c(=O)n(C)c1=O | – | 14.1 µM (active)
CCN1CC2=C(OC(N)=C(C#N)C2c2cccs2)/C(=C\c2cccs2)C1 (stereo not given) | -7.9% | –
CS(=O)(=O)Nc1ccccc1C(=O)Nc1cc(Cl)cc(Cl)c1 | -18% | –
COc1ccc(CC(N)c2csc(NC(=O)c3ccccc3OC)n2)cc1 (stereo not given) | 7.8% [at 57.5 µM] | –
CC(Nc1ccccc1CO)C(=O)Nc1cccc(Cl)c1Cl (stereo not given) | -16.1% [at 57.5 µM] | –
COc1cc(C)c(C(=O)CC(=O)c2c(C)cc(OC)cc2C)c(C)c1 | 5.25% | –
O=C(CSc1nnc(-c2ccccc2)o1)Nc1ccccc1F | -8.41% | –
COc1cc(Nc2ncc3c(n2)CCN(C(=O)Nc2ccc(C(C)C)cc2)C3)cc(OC)c1OC | -22.1% | –
CN(C)CCC(c1ccc(Br)cc1)c1ccccn1 (stereo not given) | -13.2% [at 57.5 µM] | –
CC(=O)N1CCCc2cc(S(=O)(=O)N3CCCC(C(=O)N4CCN(c5cc(C)ccc5C)CC4)C3)ccc21 (stereo not given) | -28.6% | –
CCN(CC)CCn1nc2c3c(cccc3c1=O)-c1ccccc1-2 | – | 11.2 µM (active)
N#Cc1c(Oc2ccc3ccccc3c2)sc(C(=O)c2ccccc2)c1N | -22.7% [at 57.5 µM] | –
COC(=O)c1ccc(C(=O)Nc2cc(Cl)ccc2Cl)cc1NC(=O)c1ccc(N(C)C)cc1 | 10.5% | –
O=C(Cn1cnc([N+](=O)[O-])c1)Nc1cc(Oc2ccc(Cl)cc2Cl)cc([N+](=O)[O-])c1 | -25.4% | –
COc1ccc(N(CC(=O)N2CCN(c3ccc(Cl)cc3)CC2)S(=O)(=O)c2c(C)n[nH]c2C)cc1 | 1.04% | –
